Values joined by “and” are separate entries in the source; they are usually repeats but may differ in a detail not shown here. Equal entries are not always repeated. Records with an inconclusive call do not appear. Unmarked numbers belong to inactive results. Active and inactive are the calls of the source. The call rests on the fitted dose curve; in most records, active means well fitted inhibition curve with a large enough effect; inconclusive means small, poorly fitted or top-dose-only effect; inactive means flat fitted curve, though single readings scatter. Where a SMILES comes first, the peptide text is derived from it. Bridges are numbered along the chain shown (N, C = ends). [ ]: non-standard residue; d: D form. Orn = NCCC[C@H](N)C(=O)O; Mpa = O=C(O)CCS
What was measured:
[1] = system: KB-3-1; experiment: Cytotoxic Profiling of Annotated Libraries Using Quantitative High-Throughput Screening (AID 1296008); details: Five cell lines viability, CellTiter-Glo ATP luminescence, 48-72 h; max response: hits give low values; on max response: on the % scale 0 is the no-effect control and ±100 the full control effect
Method in brief: (§1)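 Compounds were pin-transferred onto cells and incubated 48 or 72 hr at 37 degree Celsius, 95% humidity. CellTiter-Glo was added, plates sat 10 min at room temperature, then ATP-coupled luminescence was imaged as the viability read-out.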

[2] = system: NIH3T3; experiment: as above; details: Five cell lines viability, CellTiter-Glo ATP luminescence, 48-72 h; max response: hits give low values
Method in brief: as §1

[3] = system: HEK293T; experiment: qHTS assay to identify novel small-molecules to repurpose for Merkel cell carcinoma treatment (AID 1296009); details: MCC and control cell lines, CellTiter-Glo viability, 72 h
Method in brief: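 Viability readout: ATP luminescence (CellTiter-Glo) after 72 hr drug exposure at 37 degree celsius. Dose-response format was 8 points for NPC and 11 points for MIPE; data normalized to in-plate controls.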
Further: nearly all actives have a fitted effect of over 60% in size.
Potency means the concentration at half of the fitted maximal effect.

## CCOc1ccc(N=C(C)Nc2ccc(OCC)cc2)cc1
[1]
  max response: -26.1%

## CC1(S(=O)(=O)O)CC(=O)c2ccccc2C1=O (centres undefined)
[1]
  max response: 5.99%

## OCC(O)COc1ccc(Cl)cc1 (centres undefined)
[1]
  max response: -9.74%

## O=C(O)c1cccc(/C=C2/C[C@@H]3[C@@H](/C=C/[C@@H](O)C4CCCCC4)[C@H](O)C[C@@H]3O2)c1
[1]
  max response: -0.588%

## O=c1[nH]cnc2[nH]cc(CN3CCCCC3)c12
[1]
  max response: -7.83%

## O=C(Cn1c(=O)sc2ccc(Cl)cc21)N1CCN(CCO)CC1
[1]
  max response: 2.82%

## O=C(Nc1nnc(-c2ccc3c(c2)OCCO3)o1)C1CCCCC1
[1]
  max response: 6.45%

## NCCCNCCCCNC(=O)C(O)NC(=O)CCCCCCN=C(N)N (centres undefined)
[1]
  max response: -11.3%

## CCCC(CCC)C(N)=O
[1]
  max response: -11%

## CCOc1ccc(C[C@H]2NC(=O)CCSSC[C@@H](C(=O)N3CCC[C@H]3C(=O)N[C@@H](CCCN)C(=O)NCC(N)=O)NC(=O)[C@H](CC(N)=O)NC(=O)[C@H]([C@@H](C)O)NC(=O)[C@H]([C@@H](C)CC)NC2=O)cc1 ([Mpa][dY](Et)ITNCP[Orn]G-NH2; disulfide 1-6)
[1]
  max response: -2.06%

## COc1ccc(CCNCC(O)COc2cccc(C)c2)cc1OC (centres undefined)
[1]
  max response: -6.7%

## O=C(O)[C@@H](O)[C@H](O)[C@H](O)[C@@H](O)C(=O)O (tested in a mixture with another compound)
[1]
  max response: -0.35%

## CC(=O)O[C@H]1C[C@@H]2CC[C@@H]3[C@H](CC[C@@]4(C)[C@H]3C[C@H](N3CC[N+](C)(C)CC3)[C@@H]4OC(C)=O)[C@@]2(C)C[C@@H]1N1CC[N+](C)(C)CC1
[1]
  max response: -0.194%

## CCCCCCCCCCCCCCCCCC(=O)OCCO
[1]
  max response: -9.35%

## CCCCC(=O)O
[1]
  max response: -12.9% and -9.7%

## c1cnc2cc3c(cc2n1)[C@@H]1CNC[C@H]3C1
[1]
  max response: -10.7%

## CN=C(NC)NCc1ccccc1
[1]
  max response: -10.8%

## COC(=O)C1=C(C)NC(C)=C(C(=O)O[C@H]2CCN(Cc3ccccc3)C2)[C@H]1c1cccc([N+](=O)[O-])c1
[1]
  max response: -25.4%

## Cc1c(O)cc2c(c1C)O[C@](C)(CCC[C@H](C)CCC[C@H](C)CCCC(C)C)CC2
[1]
  max response: -6.57%

## CC(C)(S)C(=O)N[C@@H](CS)C(=O)O
[1]
  max response: -0.209% and -15.2%

## C/C(=C(\CCOC(=O)c1ccccc1)SS/C(CCOC(=O)c1ccccc1)=C(/C)N(C=O)Cc1cnc(C)nc1N)N(C=O)Cc1cnc(C)nc1N
[1]
  max response: -12.4%

## C[C@H]1C[C@@H]2[C@H]([C@@H](O)C[C@@]3(C)[C@H]2CC[C@]3(O)C(=O)COC(=O)CCC(=O)O)[C@@]2(C)C=CC(=O)C=C12
[1]
  max response: -6.8%

## CCOC(=O)COc1ccc2c(=O)cc(-c3ccccc3)oc2c1
[1]
  max response: -2% and -15.3%

## O=C(O)c1ccccc1[O-].O=C(O)c1ccccc1[O-].[Zn+2]
[1]
  max response: -8.24%

## CN1CC(O)c2cc(N=NC(N)=O)c(O)cc21 (centres undefined)
[1]
  max response: -10.6%

## O=C[C@H](O)[C@@H](O)[C@H](O)[C@H](O)CO
[1]
  max response: -5.79%

## CCOC(=O)Cc1cccc(-c2cc(CCCCCCc3ccc(O[C@H]4O[C@H](COC(C)=O)[C@@H](OC(C)=O)[C@H](OC(C)=O)[C@@H]4OC(C)=O)c(-c4cccc(CC(=O)OCC)c4)c3)ccc2O[C@H]2O[C@H](COC(C)=O)[C@@H](OC(C)=O)[C@H](OC(C)=O)[C@@H]2OC(C)=O)c1
[1]
  max response: -10.9%

## CC(C)(C)[C@H](NC(=O)c1ccc(N)c(Cl)c1)C(=O)N1CCC[C@H]1C(=O)N[C@H](C#N)CC(=O)O
[1]
  max response: 5.39%

## CCOC(=O)Nc1ccc2c(c1)N(C(=O)CN(C)C)c1ccccc1CC2
[1]
  max response: -13.4%

## O=P(O)(O)C(Sc1ccc(Cl)cc1)P(=O)(O)O
[1]
  max response: 2.09%

## C=C1C(=O)O[C@@H]2[C@H]3C(C)=CC(=O)C3=C(C)[C@@H](OC(=O)/C(C)=C\C)[C@H](O)[C@@H]12
[1]
  max response: 5.28%

## CC(=O)OCC(=O)[C@@]1(O)[C@H](C)C[C@H]2[C@@H]3C[C@H](F)C4=CC(=O)C=C[C@]4(C)[C@H]3[C@@H](O)C[C@@]21C
[1]
  max response: 23.1%

## Cc1ccc(NC(=O)N2CCN(c3nc(N)nc4sc(-c5cccnc5)nc34)CC2)cc1
[1]
  max response: -18.9%
[2]
  Potency: 2.91 µM (active)

## O=c1cc(N2CCOCC2)nc2c3ccccc3ccn12
[1]
  max response: -19.2%
[2]
  max response: -3.69%

## C=C1C(=O)OC2C3=C(C)C(=O)CC3C(C)CC(O)C12 (centres undefined)
[1]
  max response: 9.21%
[2]
  max response: -16.4%

## COC1=C(C(=O)O)N2C(=O)[C@@H](NC(=O)[C@H](N)C3=CCC=CC3)[C@H]2SC1
[1]
  max response: -6.73%

## CCNC(=O)C#Cc1ccc2c(C(=Nc3ccc(CN(C)C)cc3)c3ccccc3)c(O)[nH]c2c1
[1]
  Potency: 0.0282 µM (active)
[2]
  Potency: 0.709 µM (active)

## C[C@H](Oc1cc(-n2cnc3ccc(CN4CCN(C)CC4)cc32)sc1C(N)=O)c1ccccc1C(F)(F)F
[1]
  Potency: 1.03 µM (active)
[2]
  Potency: 18.4 µM (active)
[3]
  Potency: 1.3 µM (active)

Source: PubChem BioAssay (NCATS)
